From publication PMC7819943, “Rice protein-binding microarrays: a tool to detect cis-acting elements near promoter regions in rice”
Whole data set: some 68,000 sequences, median “fluorescence intensity (a.u.)” near 9,100, cut for the highest 2% near 16,000. This excerpt belongs to a sample that is enriched for the highest values.

The sequences below were run against OsWRKY34 (Oryza sativa, UniProt Q0JBA9 1-250) (assay: protein-binding microarray (RPBM); PBS, 2% BSA, 51.3 ng/ul salmon testes DNA, 50 uM zinc acetate, 200 nM TF, 25 C, 1 h; high values mean tight binding). Conditions: protein: recombinant; tags: N-terminal polyhistidine and DsRed monomer fusion (pET32a); label: CyDye5-dUTP incorporated in the synthesized complementary strand; 3' TTTTT single-stranded linker to array surface; dsDNA, one strand shown.
Chain of OsWRKY34 (Q0JBA9 entry or part of it): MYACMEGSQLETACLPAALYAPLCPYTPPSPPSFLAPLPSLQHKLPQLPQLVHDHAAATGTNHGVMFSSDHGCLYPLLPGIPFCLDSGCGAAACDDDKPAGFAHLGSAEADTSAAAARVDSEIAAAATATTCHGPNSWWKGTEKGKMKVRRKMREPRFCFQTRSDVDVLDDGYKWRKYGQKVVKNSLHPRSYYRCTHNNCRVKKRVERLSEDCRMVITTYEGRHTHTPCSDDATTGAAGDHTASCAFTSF
Method in brief: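 The binding signal is fluorescence intensity per feature, in arbitrary units, read on an Axon 4000B scanner. Polyhistidine- and DsRed-tagged transcription factors (N-terminal fusions) from E. coli BL21-CodonPlus were purified on Ni–NTA and applied at 200 nM for 1 h at 25 °C to a double-stranded, BSA-blocked custom Agilent array in buffer with 50 µM zinc acetate.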
With “CTGGGGAGGGCGACGGCGCAGTGCGGGGTGGACGGGAGCGCGGAGTCACCTAGTGCAG” the binding signal was 8270 fluorescence intensity (a.u.).
“GGAGCGCTGGGAGGAAGGGCGTAGGGAGGGAGGGGTGAGGCGGAGTCACCTAGTGCAG” was tested, and the binding signal was 11600 fluorescence intensity (a.u.).
For “GGTGGAGGAGGTGGGCGGGGAAAGCGGCGACGTGAGGCGGCGGAGTCACCTAGTGCAG”, the binding signal was 14400 fluorescence intensity (a.u.).
For “CTAATCCCCTCTAGCTAGCCTCTTTTTTCTCCATTTGTTTCGGAGTCACCTAGTGCAG”, the binding signal was 11100 fluorescence intensity (a.u.).
With “GCCGCCGCCGCCGCCCGCGCCGATCCCCATCCATCCCGCACGGAGTCACCTAGTGCAG” the binding signal was 8970 fluorescence intensity (a.u.).
“GGGATGTCTTGGCTTTTTTTTTTTCTTCACCGAGCAATCGCGGAGTCACCTAGTGCAG” was tested, and the binding signal was 13400 fluorescence intensity (a.u.).
With “GGTTAGAGATACATACATATTATACCTGATTCACCTCACTCGGAGTCACCTAGTGCAG” the binding signal was 8060 fluorescence intensity (a.u.).
With “CTTCTTCGATCTCCGGCAATCGCTCCATCGATCGGCGCTTCGGAGTCACCTAGTGCAG” the binding signal was 8370 fluorescence intensity (a.u.).
In the case of “TTTTTTCTGTAAGGTGTCATATTTCTTCAATTGATGGATACGGAGTCACCTAGTGCAG”, the binding signal is reported as 8340 fluorescence intensity (a.u.).
“GGCTTCAGTATGAATTCTTACACAACCGTTGGTGTGCTACCGGAGTCACCTAGTGCAG” was tested, and the binding signal was 9250 fluorescence intensity (a.u.).
In the case of “ACCCTCGGACCGGTTTTTTTACTATGCCTCAAACATGTTCCGGAGTCACCTAGTGCAG”, the binding signal is reported as 9800 fluorescence intensity (a.u.).
For “ATCCCTCTGGTCGTCTCCTACCTCTCGGTTTCTTCACCCTCGGAGTCACCTAGTGCAG”, the binding signal was 14600 fluorescence intensity (a.u.).
In the case of “TTTTTTCGGTCTCGGTATCGGTCTTTTCGGTTCGATCTTACGGAGTCACCTAGTGCAG”, the binding signal is reported as 8400 fluorescence intensity (a.u.).
With “ACTAGTGGGCTGCTTGGGTGGGGAGCCCGGGCCGGCAGATCGGAGTCACCTAGTGCAG” the binding signal was 12000 fluorescence intensity (a.u.).
With “GTAGGGGCGGGAGGGGAGGCGTGGTGGCGCCGGGCCGGCGCGGAGTCACCTAGTGCAG” the binding signal was 14900 fluorescence intensity (a.u.).
In the case of “GCGGCTGGGGTTGCGGTGCAATCTGGGGCGGGGATGCGAACGGAGTCACCTAGTGCAG”, the binding signal is reported as 17100 fluorescence intensity (a.u.).
With “GTGGGGCGGTGGCTGCTGCATTGCATTGGGCGGGAGAGATCGGAGTCACCTAGTGCAG” the binding signal was 17200 fluorescence intensity (a.u.).
In the case of “GGTGGCGGTTGCGGGTGGAGGGCCGCGGCGGTGCGACGAACGGAGTCACCTAGTGCAG”, the binding signal is reported as 8480 fluorescence intensity (a.u.).
With “ATCACGGAGGAGGCGTTCGGGGAGGGAGGGTGGGGCGCGCCGGAGTCACCTAGTGCAG” the binding signal was 24400 fluorescence intensity (a.u.).
With “ACGGTGCCGAACGAGCTTGGGGATGGGGACGGCGGCGGGGCGGAGTCACCTAGTGCAG” the binding signal was 10200 fluorescence intensity (a.u.).
“AAGTGCTCGATCGGGAGCGGTGGTGGTGGTGGGGAGAGAGCGGAGTCACCTAGTGCAG” was tested, and the binding signal was 11300 fluorescence intensity (a.u.).
In the case of “CACTATCGGCAGTGCAGCCGGCGGCTGGGGCGGGGAGTACCGGAGTCACCTAGTGCAG”, the binding signal is reported as 9540 fluorescence intensity (a.u.).
“GGCCGGCGGGTGGCCGGGTGGGGAGGAGGTCGGCAGGGCGCGGAGTCACCTAGTGCAG” was tested, and the binding signal was 9780 fluorescence intensity (a.u.).
In the case of “GCGGCGTTGCGGATGGGGACGGGGACGGGGACGGCGGCGACGGAGTCACCTAGTGCAG”, the binding signal is reported as 10400 fluorescence intensity (a.u.).
For “CGTACTGGGCTGGGCTGGGCTGGGATTCAACCGAACGGGGCGGAGTCACCTAGTGCAG”, the binding signal was 20400 fluorescence intensity (a.u.).
For “CAATTTCCATGGTTTTCTTAGCATTCTCGTCTCTAGTATTCGGAGTCACCTAGTGCAG”, the binding signal was 9610 fluorescence intensity (a.u.).
With “AAACCCTAGCTCCGGATTCTTCTCCTCTCCTCCTTTCTTCCGGAGTCACCTAGTGCAG” the binding signal was 8070 fluorescence intensity (a.u.).
With “GGGTATTTTTTAAGTAGCTAGGTGTATAATTAAATTAGTTCGGAGTCACCTAGTGCAG” the binding signal was 8760 fluorescence intensity (a.u.).
With “GCACAAGGCAGATGGAGGTTGTACAGCTATTATTATTTCACGGAGTCACCTAGTGCAG” the binding signal was 8380 fluorescence intensity (a.u.).
“ACCACCACCCTGATGGATCTTGGCTCTAGCTCCTGGTTTTCGGAGTCACCTAGTGCAG” was tested, and the binding signal was 8110 fluorescence intensity (a.u.).
“TGGGGTGGGTGCCCGGAGCTTTGATGCGCGTGGCCGCCGGCGGAGTCACCTAGTGCAG” was tested, and the binding signal was 12400 fluorescence intensity (a.u.).
For “CCGACTGCTCAATCACCACCGGTCTGACCGGCTACCAGAGCGGAGTCACCTAGTGCAG”, the binding signal was 17200 fluorescence intensity (a.u.).
“TCTCTTTCTCTCTCTCCTCTTCTTCCTTGGCGAGTTGTGCCGGAGTCACCTAGTGCAG” was tested, and the binding signal was 8080 fluorescence intensity (a.u.).
“TTCCTGGTTGCTTCTTTTGCAGTTTTTTTTTTCCCTTCCTCGGAGTCACCTAGTGCAG” was tested, and the binding signal was 10100 fluorescence intensity (a.u.).
For “TCTCTTCTCTTTCTCTCCTCTCTTTTTGCCGCCGCTCGAGCGGAGTCACCTAGTGCAG”, the binding signal was 8900 fluorescence intensity (a.u.).
“ACACCGTTGACTTTTCGACTAACGTTTGACCATTTGTTTTCGGAGTCACCTAGTGCAG” was tested, and the binding signal was 49300 fluorescence intensity (a.u.).
“TTGTACTACTATTTCTTCATGTTACATAATTCTCCTTGTTCGGAGTCACCTAGTGCAG” was tested, and the binding signal was 8540 fluorescence intensity (a.u.).
For “ATCCATTTCCAGCTTCGTCTTCATCTTGGCTTGGCGCGCTCGGAGTCACCTAGTGCAG”, the binding signal was 17800 fluorescence intensity (a.u.).
With “GGGTCTAACTCTAAGAGTATTGGGTACCCCTTATCGTTAACGGAGTCACCTAGTGCAG” the binding signal was 8360 fluorescence intensity (a.u.).
For “TGATATCTTTTTCTTTAATGACTTTCCGTGTTTTCAACGTCGGAGTCACCTAGTGCAG”, the binding signal was 8090 fluorescence intensity (a.u.).
“ATATATATATATATATATATATATATATATATGTATGTATCGGAGTCACCTAGTGCAG” was tested, and the binding signal was 10100 fluorescence intensity (a.u.).
For “CGCCGAGGGGAGGGGAGGGGAGGTTGCCATTGTTGTCCATCGGAGTCACCTAGTGCAG”, the binding signal was 22000 fluorescence intensity (a.u.).
For “TTCCTCCGTCTGCGTGCCGGCTTCTGTCTTCCTCCGCGCGCGGAGTCACCTAGTGCAG”, the binding signal was 17300 fluorescence intensity (a.u.).
With “CCAACCGCCGCGCCGCTTCGCTGTCTTCACCGTGCCGCTCCGGAGTCACCTAGTGCAG” the binding signal was 8620 fluorescence intensity (a.u.).
With “TCTCTGTCTCACTCTTCCTCTCTCTCACACGCACGGCGAGCGGAGTCACCTAGTGCAG” the binding signal was 8380 fluorescence intensity (a.u.).
